# Reference: PubChem BioAssay (Tox21)
# “And” between values parts separate entries of the source, which are not always exact repeats. Equal entries are not always repeated. Inconclusive results are not listed. Entries that show only a call come without a potency. The source made the active and inactive calls. The call rests on the fitted dose curve.
# Experiment: qHTS assay for small molecule agonists of the p53 signaling pathway (AID 651631); further: nearly all actives have a fitted effect of over 15% in size
# Conditions: HCT-116 p53RE-bla reporter, beta-lactamase FRET ratio, 16 h; series mostly up to 73.3 µM; activation: at the top concentration
# Excerpt: U.S. Tox21 Program National Center for Advancing Translational Sciences [NCATS] NIH Chemical Genomics Center [NCGC] U.S. Environmental Protection Agency [EPA] National Institutes of Environmental Health Sciences [NIEHS] National Toxicology Program [NTP] U.S. Food and Drug Administration [FDA] Tox21 Assay Overview: p53, a tumor suppressor protein, is activated following cellular insult, including DNA damage and other cellular stresses. The activation of p53 regulates cell fate by inducing DNA repair, cell cycle arrest, apoptosis, or cellular senescence. The activation of p53, therefore, is a good indicator of DNA damage and other cellular stresses. The CellSensor p53RE-bla HCT-116 cell line (Invitrogen) contains a stably integrated beta-lactamase reporter gene under control of the p53 response elements. The activation of the reporter gene under culture conditions can be detected by fluorescence intensity. This cell line was used to screen the Tox21 compound library in a 1536-well plate format and to identify agonists that activate the p53 signaling pathway.
# Tox21 Assay Protocol Summary: The p53RE-bla cells were dispensed at 4,000 cells/5 ul/well in 1536-well black wall/clear bottom plates using a Multidrop dispenser. After the assay plates were incubated at a 37 C/5% CO2 incubator for 5 hours, 23 nL of compounds dissolved in DMSO, positive controls or DMSO only was transferred to the assay plate by a pin tool. The plates were incubated at 37 C for 16 hours. After 1 uL of LiveBLAzerTM B/G FRET substrate was added using a Flying Reagent Dispenser, the plates were incubated at room temperature for 2 hours, and fluorescence intensity was measured by an Envision plate reader.
# Potency means the concentration at half of the fitted maximal effect.
SMILES,activation,Potency
CC(=O)OC/C=C(C)/C=C/C=C(C)/C=C/C1=C(C)CCCC1(C)C,-3.41% (inactive),
Cc1cccc2ccccc12,,inactive
CCCCCCCCCCCCCC(=O)OC(C)C,,inactive
O=C(O)Cc1cccc2ccccc12,4.06% (inactive),
CCN(CC)CCOC(=O)c1ccc(N)cc1,,inactive
COC(=O)C1CCC(C(=O)OC)CC1 (stereo not given),,inactive
CCCCC/C(C=O)=C\c1ccccc1,,inactive
CC(C)Cc1ccc(C(C)C(=O)O)cc1 (stereo not given),,inactive
Cc1ccc(O)c(-n2nc3ccccc3n2)c1,,inactive
Cc1cnc(NC(=O)C2=C(O)c3ccccc3S(=O)(=O)N2C)s1,,inactive
COc1cc(C=O)ccc1O,,inactive
NC(=O)NO,,inactive
CCN1CCCC1=O,,inactive
CCc1cc(C(N)=S)ccn1,,inactive
CC1=NN(c2ccccc2)C(=O)C1,,inactive
O=C1CCCCCN1,,inactive
COc1ccc(C(=O)c2ccccc2)c(O)c1,,inactive
CN(C)Cc1cc(CN(C)C)c(O)c(CN(C)C)c1,,inactive
C[C@]12C[C@H](O)[C@H]3[C@@H](CCC4=CC(=O)CC[C@@]43C)[C@@H]1CC[C@@H]2C(=O)CO,,inactive
CCCCOCCOCCOC(C)=O,,inactive

SMILES,activation,Potency
O=C(O)CN(CC(=O)O)CC(=O)O,,inactive
CO[C@H]1C=CO[C@@]2(C)Oc3c(C)c(O)c4c(O)c(c(/C=N/N5CCN(C)CC5)c(O)c4c3C2=O)NC(=O)/C(C)=C\C=C[C@H](C)[C@H](O)[C@@H](C)[C@@H](O)[C@@H](C)[C@H](OC(C)=O)[C@@H]1C,,inactive
CCOCCO,,inactive
CCCCCCCCOc1ccc(C(=O)c2ccccc2)c(O)c1,-3.41% (inactive),
COC(=O)c1ccc(C=O)cc1,7.03% [at 95.1 µM] (inactive),
Oc1cccc(O)c1,,inactive
CC(=O)CCC(C)C,,inactive
CCOC(=O)C(C)(C)Oc1ccc(Cl)cc1,,inactive
CN/C(=C\[N+](=O)[O-])NCCSCc1ccc(CN(C)C)o1,-1.27% (inactive),
Cc1cccc(Nc2cc(Cl)nc(SCC(=O)O)n2)c1C,,inactive
NC(=O)OCC(COC(N)=O)c1ccccc1,,inactive
CC(C)CC(C)CC(O)CC(C)C (stereo not given),,inactive
C#C[C@]1(O)CC[C@H]2[C@@H]3CCc4cc(O)ccc4[C@H]3CC[C@@]21C,,8.41 µM (active) and 7.64 µM (active) and 6.11 µM (active)
COC(=O)c1ccc(O)cc1,,inactive
CCCCOCCOCCSC#N,,inactive
CCCCCCCC(=O)OCC(O)CO (stereo not given),,inactive
COc1ccc(O)cc1,,inactive
CCCCNC(=O)NS(=O)(=O)c1ccc(N)cc1,,inactive
C=C(C)C(N)=O,,inactive
CN(C)C=O,-1.47% (inactive),
